# Experimental data reported in PubChem BioAssay (Tox21).
# A number with no mark means an inactive call. The source made the active and inactive calls. Calls follow the shape of the dose curve; as a rule, active = well fitted curve in the direction sought with a large enough effect in the repeat runs; inconclusive = weak or mixed curves; inactive = flat fitted curve, though single readings scatter.
# Assay: qHTS assay to test for compound auto fluorescence at 535 nm (green) in HepG2 cells (AID 720675)
# Settings: green autofluorescence 485/535 nm, 1 h; series mostly up to 91.3 µM; fluorescence, % of fluorescein control: at the top concentration
# From the text: National Center for Advancing Translational Sciences [NCATS]
# NIH Chemical Genomics Center [NCGC]
# U.S. Environmental Protection Agency [EPA]
# National Institutes of Environmental Health Sciences [NIEHS]
# National Toxicology Program [NTP]
# U.S. Food and Drug Administration [FDA]
# Compound auto fluorescence often interferes with screening of the compound library against various biological targets and signaling pathways. Some of these compounds may have fluorophoric properties. Such properties may interfere with the assay outputs resulting in false positives and/or negatives. To decrease such complications and ensure the compound activities are relevant in terms of biological response, the Tox21 10K compound library was screened for auto fluorescence.
# From the fluorophores used as reporter signals in our screening assays, the auto fluorescence equivalencies of compounds against three fluorophores have been evaluated: Triamterene, Fluorescein and Rose Bengal sodium for blue, green and red fluorescence, respectively. The fluorescence intensities were measured using Excitation/Emission wavelengths at 405/460nm, 485/535nm and 540/590nm for blue, green and red labels, respectively. This assay includes the green fluorescence data.
# Tox21 Assay Protocol Summary:
# 2,000 HepG2 cells in 5 uL of culture medium (MEM containing 10% FBS) per well were dispensed into black wall/clear bottom 1536-well plates using a Multidrop Combi Dispenser (ThermoFisher Scientific, Waltham, MA). The assay plates were incubated overnight at 37 C to allow cell attachment to the well bottom, followed by the transfer of 23 nL compound or DMSO vehicle by a pintool work station (Kalypsys , San Diego, CA). After the assay plates were incubated for 1 hr at 37 C and 5% CO2, fluorescence intensities in the assay plates were measured by an Envision (PerkinElmer, Shelton, CT) plate reader using three labels for measuring blue, green and red fluorescence at […] 460, 535 and 590 nm respectively.
# % is scaled to controls: 0 for no effect and ±100 for the full control effect.
SMILES,outcome,"fluorescence, % of fluorescein control"
CN(C)Cc1ccccc1,inactive,–
CN1CCC[C@@H]1Cc1c[nH]c2ccc(CCS(=O)(=O)c3ccccc3)cc12,–,0.0738% [at 46 µM]
C[C@]12CCC(=O)C=C1CC[C@@H]1[C@@H]2CC[C@@]2(C)[C@H]1CC[C@]2(O)C(=O)CO,–,0.13% [at 46 µM]
NS(=O)(=O)c1cc(-c2nn[nH]n2)c(NCc2cccs2)cc1Cl,–,-0.0159% [at 46 µM]
Cc1ncc(CO)c(CN)c1O,–,-0.0108% [at 46 µM]
COC(C)CCO (stereo not given),–,-0.0012%
O=c1[nH]cnc2c1ncn2[C@@H]1O[C@H](CO)[C@@H](O)[C@H]1O,–,-0.202% [at 46 µM]
CCOc1ccc(NC(N)=O)cc1,–,-0.0006%
CC1=C2[C@H](/C=C(\C)C(=O)O)CC[C@@H](C)[C@H]2CC1,–,-0.0193% [at 95.7 µM]
NCCC(O)(P(=O)(O)O)P(=O)(O)O,–,-0.22% [at 46 µM]
OC[C@H]1O[C@@H](O[C@H]2[C@H](O)[C@@H](O)[C@H](O)O[C@@H]2CO)[C@H](O)[C@@H](O)[C@H]1O,–,0.0333%
O=C1N(c2ccccc2)c2ccccc2C1(Cc1ccncc1)Cc1ccncc1,–,0.0058% [at 46 µM]
CCN(CC)CC1CCCCN1CC(=O)N1c2ccccc2C(=O)Nc2cccnc21 (stereo not given),–,-0.0148% [at 46 µM]
CC(C)NC[C@@H](O)COc1cccc2ccccc12,–,0.0105% [at 46 µM]
CCCCc1ccc2nc(NC(=O)OC)[nH]c2c1,–,0.0726% [at 18.6 µM]
FC(F)(F)C(F)(F)C(F)(F)C(F)(F)C(F)(F)C(F)(F)C(F)(F)C(F)(F)Br,–,-0.132% [at 46 µM]
CCc1cc(Cl)c(OC)c(C(=O)NC[C@@H]2CCCN2CC)c1O,inactive,–
CCCCCCCCOC(=O)CCCCCCCCC(=O)OCCCCCCCC,–,0.045%
C=C(C)C(=O)OCCOP(=O)(O)O,–,0.0214% [at 95.7 µM]
CCC(=O)c1ccc2c(c1)N(CCCN(C)C)c1ccccc1S2,–,-0.155% [at 46 µM]

SMILES,outcome,"fluorescence, % of fluorescein control"
CCC(=O)O[C@]1(C(=O)SCF)[C@H](C)C[C@H]2[C@@H]3C[C@H](F)C4=CC(=O)C=C[C@]4(C)[C@@]3(F)[C@@H](O)C[C@@]21C,–,0.0108% [at 18.6 µM]
CCCCC(=O)O[C@]1(C(=O)CO)[C@H](C)C[C@H]2[C@@H]3CCC4=CC(=O)C=C[C@]4(C)[C@@]3(F)[C@@H](O)C[C@@]21C,–,-0.142% [at 46 µM]
CC(C)(C)c1cccc(O)c1,–,-0.0465%
CCCCCCC,–,-0.122% [at 95.7 µM]
CC(C)c1ccccc1,–,0.103% [at 95.7 µM]
NCCCN1CCN(CCCN)CC1,–,0.0925%
ClC(Cl)Cl,inactive,–
O=C(Cl)c1cccc([N+](=O)[O-])c1,–,0.0147%
CC1=CC(=O)CC(C)(C)C1=O,–,0.0776% [at 95.7 µM]
Cc1cc2nc(N)sc2cc1C,–,0.0019%
CC(C)NCC(O)COc1ccc(CCOCC2CC2)cc1 (stereo not given),–,0.0012% [at 46 µM]
O=CCCc1ccccc1,–,-0.0907%
NC(Cc1ccc(F)cc1)C(=O)O (stereo not given),–,-0.0482% [at 3.72 µM]
CCOc1ccc(OCC)c(Cl)c1,–,-0.0109%
C1CCOC1,–,0.032% [at 95.7 µM]
OCCN1CCN(CCO)CC1,–,-0.0576% [at 95.7 µM]
NC(=O)Cc1cccc(C(=O)c2ccccc2)c1N,–,0.0215% [at 46 µM]
CC/C=C\CCOC(=O)C(C)C,–,0.0054%
NC1=NCC2c3ccccc3Cc3ccccc3N12 (stereo not given),–,-0.241% [at 46 µM]
CC(C)Nc1nc(N)nc(Cl)n1,–,0.146%
